“And” between values parts separate entries of the source, which are not always exact repeats. Equal entries are not always repeated. This is part of a sample that, as a whole, favours compounds with a hit. Of some 79,000 tested, about 15% had one in any assay. Some compounds were tested as several samples or in several runs, with calls that do not always agree. The source made the active and inactive calls. No stated cut-off is given here; in the data, active means growth inhibition above about 70%; inactive means the rest.

The nature of this test: NCI Yeast Anticancer Drug Screen. Data for the rad18 strain (AID 177). The note with it: S. cerevisiae rad18 mutant growth inhibition, stronger effect = higher value. How it is done: Growth inhibition of yeast strains with defined genetic alterations is measured as a screen for potential anti-cancer activity. Selected strains with alterations in DNA damage repair or cell cycle control were exposed to compounds and growth inhibition was measured relative to vehicle treated controls. The strain used in this assay is rad18

For `Cc1ccc(S(=O)(=O)N/N=C/c2c(O)ccc3ccccc23)cc1`, the growth inhibition (at 1.2 µM) is 8% (inactive); the growth inhibition (at 3.7 µM) is 17% (inactive); the growth inhibition (at 11.0 µM) is 87% (active); the growth inhibition (at 33.0 µM) is 87% (active); the growth inhibition (at 100.0 µM) is 83% (active).

On to `O=C(N/N=C/c1ccc2c(c1)CCC2)c1ccccc1[N+](=O)[O-]`, for which the growth inhibition was 8% (inactive) (at 1.2 µM); 13% (inactive) (at 3.7 µM); 9% (inactive) (at 11.0 µM); 12% (inactive) (at 33.0 µM); 96% (active) (at 100.0 µM).

Regarding `O=Cn1c2ccccc2c2ccccc21`, the growth inhibition (at 1.2 µM) was -41% (inactive); the growth inhibition (at 3.7 µM) was -32% (inactive); the growth inhibition (at 11.0 µM) was -26% (inactive); the growth inhibition (at 33.0 µM) is -21% (inactive); the growth inhibition (at 100.0 µM) was 65% (inactive).

For `COc1ccc2[nH]c3c(C)c4cc[n+](C)cc4c(C)c3c2c1`, the growth inhibition runs as follows: (at 1.2 µM) 23% (inactive) and 27% (inactive); (at 3.7 µM) 40% (inactive) and 35% (inactive); (at 11.0 µM) 38% (inactive); (at 33.0 µM) 45% (inactive) and 44% (inactive); (at 100.0 µM) 41% (inactive) and 82% (active).

As to `NNc1nnc(-c2ccccc2)nc1Cc1ccccc1`, the growth inhibition is -17% (inactive) (at 1.2 µM); -30% (inactive) (at 3.7 µM); -5% (inactive) (at 11.0 µM); 96% (active) (at 33.0 µM); 91% (active) (at 100.0 µM).

As to `c1ccc(N/N=C2\CC(c3ccccc3)Oc3ccccc32)cc1` (stereo not given), the growth inhibition is, setting by setting: (at 1.2 µM) 6% (inactive); (at 3.7 µM) 14% (inactive); (at 11.0 µM) 20% (inactive); (at 33.0 µM) 33% (inactive); (at 100.0 µM) 49% (inactive).

`O=[N+]([O-])C(=C(NCc1ccccc1)NCc1ccccc1)C(Cl)=C(Cl)Cl`: the growth inhibition by setting is: (at 1.2 µM) -1% (inactive); (at 3.7 µM) 1% (inactive); (at 11.0 µM) 5% (inactive); (at 33.0 µM) 20% (inactive); (at 100.0 µM) 85% (active).

Regarding `Cc1ccc2nc(N/N=C/c3ccc(C)s3)cc(C)c2c1`, the growth inhibition runs as follows: (at 1.2 µM) -8% (inactive); (at 3.7 µM) -1% (inactive); (at 11.0 µM) 2% (inactive); (at 33.0 µM) 99% (active); (at 100.0 µM) 93% (active).

(Values after PubChem BioAssay (NCI).)
